{
  "source": "paper PMC5540273",
  "about": "(PLoS ONE, 2017);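 note: KINOMEscan kinase panel screen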",
  "data": [
    {"test_system": "SNRK", "conditions": "concentration: 1 μM, replicates: in singlicate; n = 1", "units": {"%Inh": "%"}, "values": [
      {"smiles": "CC(=O)Nc1nc2cnc(Nc3cc(NC(=O)c4cccc(CCC#N)c4)ccc3C)nc2s1", "%Inh": 33},
      {"smiles": "Cc1nnc(-c2ccc3occ(-c4ccc(S(C)=O)cc4)c3c2)[nH]1", "note": "(centres unmarked)", "%Inh": 0},
      {"smiles": "Cc1ccc(NC(=O)Nc2cccc(Cl)c2)cc1-c1ccc(C(=O)Nc2ccncc2)cc1", "note": "[GSK1398468]", "%Inh": 2},
      {"smiles": "COc1ccc(Nc2nccc(-c3cccc(NC(=O)c4cc5cc(F)ccc5[nH]4)c3)n2)cc1", "note": "[GSK1229782]", "%Inh": 0},
      {"smiles": "COc1cccc(-c2cc(-c3c[nH]nc3-c3ccccn3)ccn2)c1", "note": "[GW680338]", "%Inh": 0},
      {"smiles": "Fc1cc(Cl)ccc1Nc1ccnc2cc(-c3ccc(CN4CCCCC4)o3)ccc12", "note": "[GW560116]", "%Inh": 0},
      {"smiles": "O=C(Nc1ccc2c(c1)OCO2)NC1CCN(c2ccnc(Nc3ccc(F)cc3)n2)C1", "note": "(centres unmarked) [GSK1379724]", "%Inh": 0},
      {"smiles": "O=C(Nc1ccccc1)Nc1cccc(Oc2ccc3nccn3n2)c1", "%Inh": 0},
      {"smiles": "Cn1ccc2ncnc(Oc3ccc(NC(=O)Nc4ccccc4)cc3)c21", "%Inh": 33},
      {"smiles": "Cc1ccc(-c2cc(-c3c[nH]nc3-c3ccccn3)ccn2)cc1", "note": "[GW684088]", "%Inh": 0},
      {"smiles": "O=C(O)COc1ncnc2cc(-c3ccc4[nH]ncc4c3)sc12", "%Inh": 11},
      {"smiles": "C[C@@H]1CCCCN1c1cc(-c2ccc3c(N)n[nH]c3c2)nc(N)n1", "note": "[GSK2258759]", "%Inh": 0},
      {"smiles": "COc1cc(Nc2nccc(N3CCC(NC(=O)Nc4cc(C)ccc4C)C3)n2)cc(OC)c1OC", "note": "(centres unmarked) [GSK1379762]", "%Inh": 0},
      {"smiles": "Nc1nc(-c2nccs2)c(-c2ccnc3ccccc23)s1", "note": "[GW693542]", "%Inh": 0},
      {"smiles": "Cn1cncc1-c1ccc2ncnc(Nc3ccc(OCc4ccccc4)cc3)c2c1", "note": "[GW320571]", "%Inh": 86},
      {"smiles": "Cc1cccc(-c2nc(Nc3ccc4[nH]ncc4c3)c3ccccc3n2)n1", "note": "[GW857175]", "%Inh": 10},
      {"smiles": "O=C1NC(=O)C(N2CCc3ccccc32)=C1c1ccccc1Cl", "note": "[SB-373598]", "%Inh": 1},
      {"smiles": "O=C(Nc1n[nH]c2nc(-c3nccs3)c(Br)cc12)C1CC1", "note": "[SB-742251]", "%Inh": 0},
      {"smiles": "CCCc1ccc(S(=O)(=O)NC2CCN(c3ccnc(Nc4ccc(F)cc4)n3)C2)cc1", "note": "(centres unmarked) [GSK1379715]", "%Inh": 0},
      {"smiles": "Fc1cccc(COc2nnc(-c3ccc4c(c3)CCO4)o2)c1", "%Inh": 0},
      {"smiles": "CS(=O)(=O)c1ccc(-c2c(-c3ncn[nH]3)sc(N3CCOCC3)c2C#N)cc1", "%Inh": 7},
      {"smiles": "COc1ccc(CNC(=O)NC2CCN(c3ccnc(Nc4cc(OC)c(OC)c(OC)c4)n3)C2)cc1", "note": "(centres unmarked) [GSK1379748]", "%Inh": 0},
      {"smiles": "O=c1cc(N2CCOCC2)nc2n(Cc3cccc(Cl)c3Cl)ccn12", "note": "[GSK2286295]", "%Inh": 0},
      {"smiles": "Cc1ccccc1-n1cnc2c(N)ncnc21", "note": "[SKF-97510]", "%Inh": 0},
      {"smiles": "Cc1cccc(-c2nc(-c3ccc(S(C)(=O)=O)cc3)sc2-c2ccnc(NCCc3ccccc3)c2)c1", "%Inh": 7},
      {"smiles": "Cc1cccc(-c2nc(C)cc(Nc3ccncc3)n2)n1", "note": "[GSK257997]", "%Inh": 0},
      {"smiles": "Cc1cc(-c2ccc3c(c2)CC[C@@H](N[C@@H](C)c2ccccc2)C3)cnc1N.Cl", "note": "[GW412617]", "%Inh": 0},
      {"smiles": "Cc1ccc(NC(=O)Nc2cc(C(C)(C)C)nn2-c2ccccc2)cc1", "note": "[GSK1014915]", "%Inh": 0},
      {"smiles": "COc1cc2ncn(-c3cc(OCC4CCCO4)c(C(N)=O)s3)c2cc1OC", "note": "(centres unmarked) [GSK204607]", "%Inh": 0},
      {"smiles": "COc1cccc(NC(=O)NC2CCN(c3ccnc(Nc4ccc(F)cc4)n3)C2)c1", "note": "(centres unmarked) [GSK1379721]", "%Inh": 0},
      {"smiles": "CC1=C(C(=O)Nc2cc3cn[nH]c3cc2F)C(c2ccc(C(F)(F)F)cc2)CC(=O)N1", "note": "(centres unmarked) [GSK429286]", "%Inh": 0},
      {"smiles": "COc1ccc(C2=C(Nc3cccc(C(=O)O)c3)C(=O)NC2=O)cc1", "note": "[SB-390765]", "%Inh": 0},
      {"smiles": "COc1cc2ncnc(Nc3ccc4nc(-c5ccccc5)[nH]c4c3)c2cc1OC.Cl", "note": "[GW282450]", "%Inh": 0},
      {"smiles": "CN1C(=O)C(Nc2ccc(Cl)c(C(=O)O)c2)=C(c2ccc(Cl)cc2)C1=O", "note": "[SB-404290]", "%Inh": 0},
      {"smiles": "Cl.NC(=O)c1cccc(Nc2nccc(Nc3ccc(Oc4cccc(Cl)c4)c(Cl)c3)n2)c1", "note": "[GW659008]", "%Inh": 0}
    ]}
  ]
}
